5 compounds from PubChem BioAssay (Tox21) can be followed below.

Records with an inconclusive call do not appear. Unmarked numbers belong to inactive results. The source made the active and inactive calls. Unless noted, calls follow the shape of the dose curve; as a rule, active = well fitted curve in the direction sought with a large enough effect in the repeat runs; inconclusive = weak or mixed curves; inactive = no such curve, though single readings can be large; an effect the other way counts as inactive or inconclusive.

Assay [1] in a line: qHTS assay to identify small molecule agonists of the peroxisome proliferator-activated receptor delta (PPARd) signaling pathway - cell viability counter screen (AID 743211). Also: nearly all actives have a fitted effect of over 55% in size. The method in brief: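 Counter screen for cytotoxicity run in parallel with the PPARd reporter screen. Beta-lactamase reporter HEK293H cells exposed to compounds 17 h; ATP-based CellTiter-Glo luminescence quantified viability.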
Background: qHTS replaces the single test concentration by a dilution series.

Assay [2] can be described thus: qHTS assay to identify small molecule antagonists of the peroxisome proliferator-activated receptor delta (PPARd) signaling pathway - cell viability counter screen (AID 743213). Also: nearly all actives have a fitted effect of over 50% in size. In outline: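 Viability counter-screen, qHTS format: PPARd-bla HEK293H, L165041 300 nM final, 17 h compound exposure at 37 C, CellTiter-Glo luminescence after 30 min RT.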
The nature of assay [3]: qHTS assay to identify small molecule agonists of the farnesoid-X-receptor (FXR) signaling pathway - cell viability counter screen (AID 743218). Also: nearly all actives have a fitted effect of over 45% in size. Also: potency is read from the fitted curve at half-maximal effect. In outline:
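Luminescence from CellTiter-Glo, read after 30 min at RT, reports viability of GeneBLAzer FXR-UAS-bla HEK 293T cells treated 16 h with compounds in the wells used for the beta-lactamase reporter.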

Assay [4] in a line: qHTS assay to identify small molecule antagonists of the farnesoid-X-receptor (FXR) signaling pathway - cell viability counter screen (AID 743221; active = well fitted cell-killing curve with a large enough effect in the repeat runs, not every such curve was filed as active; also: nearly all actives have a fitted effect of over 50% in size; also: potency is read from the fitted curve at half-maximal effect). In outline:
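Multiplexed counter screen: viability of FXR-bla HEK 293T cells under agonist stimulation by chenodeoxycholic acid (50 uM, final) and test compound for 16 h at 37 C, measured by CellTiter-Glo luminescence in the reporter wells.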

Assay [5] in a line: qHTS assay to identify small molecule agonists of the vitamin D receptor (VDR) signaling pathway - cell viability counter screen (AID 743224). Also: series mostly up to about 63 µM; nearly all actives have a fitted effect of over 50% in size. In outline: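 Cytotoxicity counter screen: VDR-bla cells, 16 h compound exposure at 37C, 5% CO2; CellTiter-Glo luminescence, 30 min RT, same wells as bla read.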
A short description of assay [6]: qHTS assay to identify small molecule antagonists of the vitamin D receptor (VDR) signaling pathway - cell viability counter screen (AID 743225). Also: nearly all actives have a fitted effect of over 50% in size. In outline:
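HEK293T VDR-bla; cpd + 1a,25-(OH)2D3 3 nM final, 16 h 37C/5% CO2; B/G FRET substrate 2 h RT; then CellTiter-Glo 30 min RT, luminescence.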

A short description of assay [7]: qHTS assay to identify small molecule agonists of the NFkB signaling pathway - cell viability counter screen (AID 1159515; calls by dose curve; also: series mostly up to about 61 µM; nearly all actives have a fitted effect of over 55% in size). The method in brief:
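ME-180 NFkB-bla cells, 2,000/well; overnight attach; compound 5 hr, 37 C/5% CO2; LiveBLAzer substrate 1.5 hr RT; then CellTiter-Glo in same wells, 30 min RT, luminescence read.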

Assay [8] is described as follows: qHTS assay to identify small molecule agonists of the endoplasmic reticulum stress response signaling pathway - cell viability counter screen (AID 1159517; calls by dose curve). The method in brief: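 Steps: seed 1,500 ESRE-bla HeLa cells per well; incubate overnight at 37 C, 5% CO2; add compounds in DMSO for 5 hr; run FRET substrate 2 hr RT; add CellTiter-Glo, wait 30 min, read luminescence.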

Assay [9] in a line: qHTS assay to identify small molecule antagonists of the retinoid-related orphan receptor gamma (ROR-gamma) signaling pathway - cell viability counter screen (AID 1159520). Also: nearly all actives have a fitted effect of over 50% in size. The method in brief: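 Tet-on ROR gamma CHO cells were given compounds for 2 hr, then doxycycline hyclate at 1 uM final, and incubated 16 hr at 37 C. Viability was measured as ATP content by CellTiter-Glo luminescence.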

The target of assay [10] is Nuclear receptor ROR-gamma (Homo sapiens) (UniProt P51449). The assay is described as follows: qHTS assay to identify small molecule antagonists of the retinoid-related orphan receptor gamma (ROR-gamma) signaling pathway (AID 1159521; also: nearly all actives have a fitted effect of over 50% in size; also: potency is read from the fitted curve at half-maximal effect). The method in brief:
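Cells were plated, rested 4 h at 37 C, exposed to compounds for 2 h, then given 1 uM final doxycycline hyclate to induce RORγ expression. After 16 h, ONE-Glo luminescence from the ROR response element reporter was measured.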

A short description of assay [11]: qHTS assay to identify small molecule agonists of the AP-1 signaling pathway - cell viability counter screen (AID 1159525; calls by dose curve; also: nearly all actives have a fitted effect of over 55% in size). In outline:
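Same-well cytotoxicity counter screen of the Tox21 10K library in ME-180 cells. The readout is ATP-dependent luminescence after 5 h compound treatment. Data are normalised to DMSO and tetra n-octyl ammonium bromide controls.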

The nature of assay [12]: qHTS assay to identify small molecule agonists of the AP-1 signaling pathway (AID 1159526; calls by dose curve).
Assay [13] addresses Peroxisome proliferator-activated receptor delta (Homo sapiens) (UniProt Q03181). The assay can be described thus: qHTS assay to identify small molecule agonists of the peroxisome proliferator-activated receptor delta (PPARd) signaling pathway (AID 743212; calls by dose curve). In outline: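 Read-out: beta-lactamase FRET fluorescence after 2 h room-temperature incubation with LiveBLAzer B/G substrate. Cells were HEK293H carrying a UAS-bla reporter for PPARd, treated at 37 C with DMSO-dissolved compounds.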

In assay [14] the target is Vitamin D3 receptor (Homo sapiens) (UniProt P11473). The assay can be described thus: qHTS assay to identify small molecule agonists of the vitamin D receptor (VDR) signaling pathway (AID 743222; calls by dose curve). In outline: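 Beta-lactamase reporter readout (LiveBLAzer B/G FRET, 2 h RT) in VDR-bla cells after 16 h compound treatment at 37C, 5% CO2; cells pre-incubated 4 h before pin transfer of DMSO solutions.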

Assay [15] shares this target. The assay is described as follows: qHTS assay to identify small molecule antagonists of the vitamin D receptor (VDR) signaling pathway (AID 743223; active = well fitted inhibition curve with a large enough effect in the signal ratio in the repeat runs, not every such curve was filed as active; the % refers to the signal ratio; also: potency is read from the fitted curve at half-maximal effect). In outline: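 Cells carrying a VDR-driven beta-lactamase reporter (VDR-bla) were co-treated with compound and 3 nM final 1alpha,25-dihydroxyvitamin D3 for 16 h at 37C; reporter activity was measured as FRET substrate fluorescence after 2 h at room temperature.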

Assay [16] concerns the target Bile acid receptor (Homo sapiens) (UniProt Q96RI1). The assay can be described thus: qHTS assay to identify small molecule agonists of the farnesoid-X-receptor (FXR) signaling pathway (AID 743220; active = well fitted activation curve with a large enough effect in the signal ratio in the repeat runs, not every such curve was filed as active; the % refers to the signal ratio). In outline: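 FXR-UAS-bla HEK 293T cells carrying a UAS-driven beta-lactamase reporter were plated for 5 h at 37C/5% CO2, then exposed to DMSO-dissolved Tox21 10K compounds for 16 h at 37C. A LiveBLAzer B/G FRET substrate was loaded for 2 h at room temperature before fluorescence reading.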

The nature of assay [17]: qHTS assay to identify small molecule agonists of the endoplasmic reticulum stress response signaling pathway (AID 1159516; active = well fitted activation curve with a large enough effect in the signal ratio in the repeat runs, not every such curve was filed as active; the % refers to the signal ratio). In outline:
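HeLa ESRE-bla reporter line; cpd 5 h, 37 C/5% CO2; LiveBLAzer B/G FRET substrate 2 h RT; ex 405, em 460/530 nm.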

The target in assay [18] is Peroxisome proliferator-activated receptor delta (Homo sapiens) (UniProt Q03181). The assay is described as follows: qHTS assay to identify small molecule antagonists of the peroxisome proliferator-activated receptor delta (PPARd) signaling pathway (AID 743215; active = well fitted inhibition curve with a large enough effect in the signal ratio in the repeat runs, not every such curve was filed as active; the % refers to the signal ratio;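 also: cells stimulated with agonist L165041 at 300 nM final during compound exposure; series mostly up to about 62 µM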). In outline: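 HEK293H GeneBLAzer PPARd UAS-bla reporter cells; cpd + L165041 300 nM final, 17 h 37 C; LiveBLAzer B/G FRET substrate 2 h RT; fluorescence intensity read-out. Antagonist mode.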

The target in assay [19] is Bile acid receptor (Homo sapiens) (UniProt Q96RI1). The assay is described as follows: qHTS assay to identify small molecule antagonists of the farnesoid-X-receptor (FXR) signaling pathway (AID 743217; active = well fitted inhibition curve with a large enough effect in the signal ratio in the repeat runs, not every such curve was filed as active; the % refers to the signal ratio). The method in brief:
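Read-out: beta-lactamase FRET fluorescence (LiveBLAzer B/G substrate, 2 h, room temperature) in GeneBLAzer FXR-UAS-bla HEK 293T cells. Compounds were co-dosed with 50 uM chenodeoxycholic acid (final) and incubated 16 h at 37 °C.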

For assay [20], the target named is Retinoic acid receptor RXR-alpha (Homo sapiens) (UniProt P19793). The assay is described as follows: qHTS assay to identify small molecule agonists of the RXR signaling pathway (AID 1159527; calls by dose curve; also: nearly all actives have a fitted effect of over 35% in size). The method in brief: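 Cells plated at 2,000/well, rested 5 hr at 37 C, pin-dosed with DMSO compound solutions, incubated 16 hr, then loaded with B/G FRET substrate for 2 hr at RT before dual-emission fluorescence reading.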
Sequence of Retinoic acid receptor RXR-alpha (Homo sapiens) (P19793 whole entry, looked up): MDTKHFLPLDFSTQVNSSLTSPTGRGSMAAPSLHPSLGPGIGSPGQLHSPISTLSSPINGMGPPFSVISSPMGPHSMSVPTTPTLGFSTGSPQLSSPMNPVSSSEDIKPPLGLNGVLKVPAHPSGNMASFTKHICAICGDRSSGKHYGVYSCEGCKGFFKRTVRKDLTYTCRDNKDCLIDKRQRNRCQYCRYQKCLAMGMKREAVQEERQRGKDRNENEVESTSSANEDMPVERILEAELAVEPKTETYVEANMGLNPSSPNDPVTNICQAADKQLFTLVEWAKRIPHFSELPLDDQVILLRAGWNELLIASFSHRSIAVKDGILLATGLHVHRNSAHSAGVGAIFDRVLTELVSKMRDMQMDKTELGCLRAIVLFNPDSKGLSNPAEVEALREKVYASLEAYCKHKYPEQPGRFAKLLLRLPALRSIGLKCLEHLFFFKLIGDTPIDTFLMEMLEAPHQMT

Sequence of Bile acid receptor (Homo sapiens) (Q96RI1 whole entry, looked up): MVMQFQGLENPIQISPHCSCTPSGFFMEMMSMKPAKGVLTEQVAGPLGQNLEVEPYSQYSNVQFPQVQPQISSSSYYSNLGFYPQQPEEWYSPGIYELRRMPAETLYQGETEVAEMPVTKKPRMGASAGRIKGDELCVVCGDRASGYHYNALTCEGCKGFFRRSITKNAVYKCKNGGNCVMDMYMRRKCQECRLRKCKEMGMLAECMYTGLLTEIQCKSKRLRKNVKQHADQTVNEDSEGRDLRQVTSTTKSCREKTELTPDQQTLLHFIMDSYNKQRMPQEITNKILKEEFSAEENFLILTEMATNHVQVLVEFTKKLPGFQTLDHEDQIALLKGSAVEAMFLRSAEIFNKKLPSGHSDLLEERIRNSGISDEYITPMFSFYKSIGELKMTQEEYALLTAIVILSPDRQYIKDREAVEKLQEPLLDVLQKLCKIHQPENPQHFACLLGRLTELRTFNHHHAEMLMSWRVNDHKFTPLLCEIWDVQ
Sequence of Peroxisome proliferator-activated receptor delta (Homo sapiens) (Q03181 whole entry, looked up): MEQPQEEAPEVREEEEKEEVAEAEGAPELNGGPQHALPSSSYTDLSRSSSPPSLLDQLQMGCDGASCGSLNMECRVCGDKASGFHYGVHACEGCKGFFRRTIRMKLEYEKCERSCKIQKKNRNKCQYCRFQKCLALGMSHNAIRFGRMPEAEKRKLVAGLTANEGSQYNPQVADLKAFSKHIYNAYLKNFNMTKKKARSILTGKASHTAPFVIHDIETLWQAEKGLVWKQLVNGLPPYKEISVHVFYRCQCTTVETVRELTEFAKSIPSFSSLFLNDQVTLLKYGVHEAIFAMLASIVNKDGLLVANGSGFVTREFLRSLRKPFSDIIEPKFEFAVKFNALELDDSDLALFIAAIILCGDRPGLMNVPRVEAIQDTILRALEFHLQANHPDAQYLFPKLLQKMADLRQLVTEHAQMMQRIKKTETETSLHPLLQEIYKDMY
Sequence of Vitamin D3 receptor (Homo sapiens) (P11473 whole entry, looked up): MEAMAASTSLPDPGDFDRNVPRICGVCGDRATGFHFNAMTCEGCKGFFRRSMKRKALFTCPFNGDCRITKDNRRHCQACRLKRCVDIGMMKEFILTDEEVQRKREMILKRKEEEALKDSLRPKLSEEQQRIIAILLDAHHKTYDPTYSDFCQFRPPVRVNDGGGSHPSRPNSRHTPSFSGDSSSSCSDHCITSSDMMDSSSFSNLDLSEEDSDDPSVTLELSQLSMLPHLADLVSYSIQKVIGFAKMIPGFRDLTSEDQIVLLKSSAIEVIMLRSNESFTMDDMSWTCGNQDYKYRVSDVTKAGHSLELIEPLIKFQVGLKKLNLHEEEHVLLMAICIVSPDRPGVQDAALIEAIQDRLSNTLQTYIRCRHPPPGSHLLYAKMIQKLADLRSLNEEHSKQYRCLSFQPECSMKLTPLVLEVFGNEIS

With `O=C(O)c1cccc(N(Cc2cccnc2)c2ccc(OC(F)F)c(OC(F)F)c2)c1`, the Potency result in assay [1], in [2], in [3], in assay [4], in assay [5] and in assay [6] was “inactive” throughout. Besides, the Potency result in assay [7], in assay [9], in assay [11] and in assay [12] was “inactive” throughout. In addition, the call in [8] was inactive. Moreover, in [10], the Potency was 30.6 µM (active).

Consider `CCN(CC)CCOc1ccc2c(c1)C(=O)c1cc(OCCN(CC)CC)ccc1-2`, for which the result in assay [13], in [14] and in [8] was inactive. In addition, the Potency in assay [3] is 21.1 µM (active); in assay [4], 26.6 µM (active); in assay [15], 21.3 µM (active). Also, the Potency entry in assay [7], in [9], in [10], in [11] and in assay [12] was “inactive” throughout.

Consider `CCCCOC(=O)c1ccccc1C(=O)OCC(CC)CCCC` (centres undefined), for which the Potency entry in assay [1], in assay [2], in [3], in assay [4], in assay [5] and in assay [7] was “inactive” each time. Besides, the Potency entry in assay [9], in [10] and in [11] was “inactive” each time. Besides, the outcome in assay [13], in assay [16], in assay [14] and in assay [8] was inactive.

For `Cc1c(Cn2ccnc2)c2ccccc2n1CCC(=O)O`, the Potency result in assay [1], in assay [3], in assay [4], in assay [5], in assay [7] and in [17] was “inactive” throughout. The Potency entry in assay [10] and in [11] was “inactive” each time. Besides, the compound was classed as inactive in assay [13], in assay [14] and in assay [8].

In the case of `CCCCCCCCCCCCCCCBr`, the Potency entry in assay [1], in assay [2], in [3], in assay [4], in assay [5] and in [6] was “inactive” throughout. Moreover, the Potency result in [7], in [17], in [10], in assay [11] and in [20] was “inactive” in each case. In addition, the call in assay [13], in [18], in assay [19], in assay [16], in assay [14] and in assay [8] was inactive.
